This passage reports Potency results from PubChem BioAssay (NCATS).

Molecules are shown by their SMILES. Results filed as inconclusive are left out. Calls of active or inactive are those of the source. The call rests on the fitted dose curve; in most records, active means well fitted inhibition curve with a large enough effect; inconclusive means small, poorly fitted or top-dose-only effect; inactive means flat fitted curve, though single readings scatter.
Potency means the concentration at half of the fitted maximal effect.

In one experiment the test system is DIV14. Briefly: qHTS profiling for inhibitors of Plasmodium falciparum proliferation (AID 504749). Further: nearly all actives have a fitted effect of over 60% in size. The conditions noted are these: P. falciparum in erythrocytes, SYBR Green DNA, 72 h; series mostly up to 28.7 µM. Summed up: (§1)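 P. falciparum-infected erythrocytes (0.3% parasitemia, 2.5% hematocrit final) were exposed to compounds for 72 h at 37 C in 5% CO2, then lysed with SYBR Green buffer overnight at room temperature; parasite DNA fluorescence was normalized to artemisinin and DMSO controls.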
On to `CCN(CC)CCNC(C(=O)OCCC(C)C)c1ccccc1` (stereo not drawn), for which the Potency was 4.26 µM (active).

In the case of `CN1CCC[C@@H]1Cc1c[nH]c2ccc(CCS(=O)(=O)c3ccccc3)cc12`, the Potency was 9.53 µM (active).

With `CCCn1cnc2c1c(=O)n(CCCCC(C)=O)c(=O)n2C`, the Potency entry was “inactive”.

As for `Cc1c(O)cccc1C(=O)N[C@@H](CSc1ccccc1)[C@H](O)CN1C[C@H]2CCCC[C@H]2C[C@H]1C(=O)NC(C)(C)C`, the Potency was 16.9 µM (active).

A further experiment deals with DIV17. Described as above. As to conditions: P. falciparum in erythrocytes, SYBR Green DNA, 72 h; series mostly up to 28.7 µM. The method in brief: as §1
For `NCC(=O)CCC(=O)O`, the Potency entry is “inactive”.

For the compound `Oc1ccc(C(O)CNCCCCCCNCC(O)c2ccc(O)c(O)c2)cc1O` (stereo not drawn), the Potency was 15.1 µM (active).

As to `CSc1ccc2c(c1)N(CCC1CCCCN1C)c1ccccc1S2` (stereo not drawn), the Potency is 10.7 µM (active).

As to `COc1ccc2[nH]c(S(=O)Cc3ncc(C)c(OC)c3C)nc2n1` (stereo not drawn), the Potency was 4.78 µM (active).

For `COCCOC(=O)C1=C(C)NC(C)=C(C(=O)OC/C=C/c2ccccc2)C1c1cccc([N+](=O)[O-])c1` (stereo not drawn), the Potency is 8.49 µM (active).

In the case of `CNCCC(Oc1ccc(C(F)(F)F)cc1)c1ccccc1` (stereo not drawn), the Potency was 6.75 µM (active).

For the compound `CN(C)CCCN1c2ccccc2Sc2ccc(Cl)cc21`, the Potency was 4.78 µM (active).

Consider `CC(CN1c2ccccc2Sc2ccccc21)N(C)C` (stereo not drawn), for which the Potency entry was “inactive”.

As for `OCCN1CCN(CCCN2c3ccccc3Sc3ccc(Cl)cc32)CC1`, the Potency was 5.1 µM (active).

For the compound `CNC(=O)Oc1ccc2c(c1)[C@]1(C)CCN(C)[C@@H]1N2C`, the Potency was 4.26 µM (active).

As to `C#CCN(C)Cc1ccccc1`, the Potency result is “inactive”.

Regarding `O=C1c2c(O)cccc2Cc2cccc(O)c21`, the Potency entry was “inactive”.

Take `c1ccc(CN(CC2=NCCN2)c2ccccc2)cc1`: the Potency is 7.57 µM (active).

Consider `CSc1ccc2c(c1)C(N1CCN(C)CC1)Cc1ccccc1S2` (stereo not drawn), for which the Potency is 15.1 µM (active).

With `CCCCN1CCCC[C@H]1C(=O)Nc1c(C)cccc1C`, the Potency result is “inactive”.

For `CN1CCCCC1CCN1c2ccccc2Sc2ccc(S(C)=O)cc21` (stereo not drawn), the Potency is 12 µM (active).

As for `CC(C(O)c1ccc(O)cc1)N1CCC(Cc2ccccc2)CC1` (stereo not drawn), the Potency is 15.1 µM (active).

On to `CCN(CC)CCNC(=O)c1c(C)[nH]c(/C=C2\C(=O)Nc3ccc(F)cc32)c1C`, for which the Potency is 5.36 µM (active).

As for `CC(C)(C)C(=O)C(Oc1ccc(Cl)cc1)n1ccnc1` (stereo not drawn), the Potency was 13.5 µM (active).

Take `CCN(CC)CCNC(C(=O)OCCC(C)C)c1ccccc1` (stereo not drawn): the Potency was 7.57 µM (active).

As for `CNCCCC1c2ccccc2C=Cc2ccccc21`, the Potency is 2.56 µM (active).

Regarding `CN1CCC[C@@H]1Cc1c[nH]c2ccc(CCS(=O)(=O)c3ccccc3)cc12`, the Potency was 7.57 µM (active).

The test system of the next experiment is DIV30. The experiment is described as above. The conditions noted are these: P. falciparum in erythrocytes, SYBR Green DNA, 72 h; series mostly up to 28.7 µM. The method in brief:
as §1
Regarding `NCC(=O)CCC(=O)O`, the Potency result was “inactive”.

For `CNCCC(Oc1ccc(C(F)(F)F)cc1)c1ccccc1` (stereo not drawn), the Potency is 6.75 µM (active).

Turning to `CN(C)CCCN1c2ccccc2Sc2ccc(Cl)cc21`, the Potency was 9.53 µM (active).

Regarding `CC(CN1c2ccccc2Sc2ccccc21)N(C)C` (stereo not drawn), the Potency entry is “inactive”.

Take `OCCN1CCN(CCCN2c3ccccc3Sc3ccc(Cl)cc32)CC1`: the Potency entry was “inactive”.

As to `NC1CCN(c2cccc(Cl)n2)CC1`, the Potency result was “inactive”.

As to `C#CCN(C)Cc1ccccc1`, the Potency result is “inactive”.

`CCOC(CN1CCN(CC(C)C(=O)c2ccccc2)CC1)c1ccccc1` (stereo not drawn): the Potency result was “inactive”.

On to `O=C1c2c(O)cccc2Cc2cccc(O)c21`, for which the Potency entry was “inactive”.

Turning to `[Cl][In]([Cl])[Cl]`, the Potency is 15.1 µM (active).

In the case of `CCCCN1CCCC[C@H]1C(=O)Nc1c(C)cccc1C`, the Potency result is “inactive”.

For `Cc1ccc2nc(N)[nH]c(=O)c2c1Sc1ccncc1`, the Potency entry is “inactive”.

As for `CCN(CC)CCNC(=O)c1c(C)[nH]c(/C=C2\C(=O)Nc3ccc(F)cc32)c1C`, the Potency is 13.5 µM (active).

As to `CC(C)(C)C(=O)C(Oc1ccc(Cl)cc1)n1ccnc1` (stereo not drawn), the Potency is 12 µM (active).

Consider `CCCn1cnc2c1c(=O)n(CCCCC(C)=O)c(=O)n2C`, for which the Potency result was “inactive”.

Consider `Cc1c(O)cccc1C(=O)N[C@@H](CSc1ccccc1)[C@H](O)CN1C[C@H]2CCCC[C@H]2C[C@H]1C(=O)NC(C)(C)C`, for which the Potency is 15.1 µM (active).

The next experiment has as its system Dd2. The description is as above. The conditions noted are these: P. falciparum in erythrocytes, SYBR Green DNA, 72 h; series mostly up to 28.7 µM. The method in brief:
as §1
As for `NCC(=O)CCC(=O)O`, the Potency entry was “inactive”.

As to `Oc1ccc(C(O)CNCCCCCCNCC(O)c2ccc(O)c(O)c2)cc1O` (stereo not drawn), the Potency is 10 µM (active).

Regarding `COc1ccc2[nH]c(S(=O)Cc3ncc(C)c(OC)c3C)nc2n1` (stereo not drawn), the Potency was 12.6 µM (active).

Regarding `COCCOC(=O)C1=C(C)NC(C)=C(C(=O)OC/C=C/c2ccccc2)C1c1cccc([N+](=O)[O-])c1` (stereo not drawn), the Potency is 12.6 µM (active).

With `OCc1cc(C(O)CNCCCCCCOCCCCc2ccccc2)ccc1O` (stereo not drawn), the Potency result was “inactive”.

As to `OCCN1CCN(CCCN2c3ccccc3Sc3ccc(Cl)cc32)CC1`, the Potency was 3.55 µM (active).

Consider `C#CCN(C)Cc1ccccc1`, for which the Potency entry is “inactive”.

Take `NC(=O)N/N=C/c1ccc([N+](=O)[O-])o1`: the Potency is 10 µM (active).

`O=C1c2c(O)cccc2Cc2cccc(O)c21`: the Potency entry was “inactive”.

For the compound `c1ccc(CN(CC2=NCCN2)c2ccccc2)cc1`, the Potency was 12.6 µM (active).

For the compound `[Cl][In]([Cl])[Cl]`, the Potency is 11.2 µM (active).

Regarding `CCCCN1CCCC[C@H]1C(=O)Nc1c(C)cccc1C`, the Potency entry is “inactive”.

Turning to `Cc1ccc2nc(N)[nH]c(=O)c2c1Sc1ccncc1`, the Potency is 11.2 µM (active).

Regarding `CC(C(O)c1ccc(O)cc1)N1CCC(Cc2ccccc2)CC1` (stereo not drawn), the Potency was 8.91 µM (active).

As to `CCN(CC)CCNC(=O)c1c(C)[nH]c(/C=C2\C(=O)Nc3ccc(F)cc32)c1C`, the Potency is 11.2 µM (active).

As for `CC(C)(C)C(=O)C(Oc1ccc(Cl)cc1)n1ccnc1` (stereo not drawn), the Potency was 11.2 µM (active).

Regarding `CCN(CC)CCNC(C(=O)OCCC(C)C)c1ccccc1` (stereo not drawn), the Potency was 7.08 µM (active).

Take `CN1CCC[C@@H]1Cc1c[nH]c2ccc(CCS(=O)(=O)c3ccccc3)cc12`: the Potency is 12.6 µM (active).

Take `CCCn1cnc2c1c(=O)n(CCCCC(C)=O)c(=O)n2C`: the Potency result was “inactive”.

Turning to `Cc1c(O)cccc1C(=O)N[C@@H](CSc1ccccc1)[C@H](O)CN1C[C@H]2CCCC[C@H]2C[C@H]1C(=O)NC(C)(C)C`, the Potency is 11.2 µM (active).

For the compound `CCOc1nc2cccc(C(=O)O)c2n1Cc1ccc(-c2ccccc2-c2nn[nH]n2)cc1`, the Potency entry was “inactive”.
